Screens: PubChem, several laboratories
In the library only some 2.3% were active in any assay of this set; here they are far more common.
V-ATPase pH: alters yeast V-ATPase proton transport; S. cerevisiae, pHLuorin cytosolic pH fluorescence; response, % at 10 µM; 0.37% of 350,000 active; AID 504577; in the data active = response mostly above about 7.3%, no sharp cut-off; inactive = mostly below about 5.4%; note: actives read high
ADAM17 inh: ADAM17 inhibition, QFRET primary screen; inhibition, % at 6.95 µM; AID 720648; P78536; 0.83% of 370,000 active; recombinant ADAM17, EDANS/DABCYL FRET peptide cleavage;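 active = inhibition above the mean of compounds lying between control limits plus 3 SD, set per campaign, cut at about 8.5% in these data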;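 note: 0% = DMSO-only wells as the low control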
KLK7 zymogen act: activates the human kallikrein-7 zymogen. purified proKLK7, EDANS-DABCYL substrate fluorescence; 100% is mature enzyme control, 0% vehicle. activation, % at 7 µM. 0.9% of 370,000 active. AID 652039;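 active = activation above the mean of all tested compounds plus 3 SD, computed per campaign excluding outliers beyond control limits, cut at about 13% in these data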
Target sequence (P49862 whole entry, looked up): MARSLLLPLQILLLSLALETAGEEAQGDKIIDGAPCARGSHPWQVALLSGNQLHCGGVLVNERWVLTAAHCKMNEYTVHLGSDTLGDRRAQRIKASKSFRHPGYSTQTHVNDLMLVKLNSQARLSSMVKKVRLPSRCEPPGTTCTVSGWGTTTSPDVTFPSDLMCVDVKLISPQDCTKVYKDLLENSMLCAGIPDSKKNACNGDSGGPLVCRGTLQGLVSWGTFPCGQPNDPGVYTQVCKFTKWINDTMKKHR
ADAM10 inh: ADAM10 inhibition, QFRET primary screen | recombinant ADAM10, EDANS/DABCYL FRET peptide cleavage, 3 h | O14672 | 0.62% of 370,000 active | inhibition, % at 7 µM;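 active = inhibition above a per-campaign cutoff equal to the mean of compounds falling between control-based bounds plus 3 SD, cut at about 20% in these data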;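 note: 0% = DMSO wells while the 100% control is not disclosed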
ADAM10 confirm: human ADAM10 inhibition, confirmation; inhibition, % at 6.95 µM; 1% of 2,100 active; AID 743208; ADAM10 QFRET peptide cleavage, EDANS fluorescence; shares compounds with ADAM10 inh;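 active = inhibition above about 20% chosen separately for each screening run, limit read from the data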;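 note: 0% = DMSO wells and 100% = marimastat wells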
ADAM17 counter: counter-screen for ADAM10 exosite inhibitors: inhibitors of human ADAM17 | shares compounds with ADAM10 inh | ADAM17 QFRET peptide cleavage, EDANS fluorescence | inhibition, % at 6.95 µM | 0.5% of 2,100 active | AID 743214;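 active = mean triplicate inhibition above the solvent-only control wells' mean plus 3 SD, cut at about 12% in these data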;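 note: 0% = DMSO wells and 100% = marimastat wells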
ADAM10 ctr: inhibits human ADAM10 in ADAM17 exosite counter-screen; 47% of 2,900 active; AID 743256; inhibition, % at 6.95 µM; recombinant ADAM10, EDANS/DABCYL FRET peptide cleavage, 3 h; shares compounds with ADAM17 inh;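 active = mean inhibition over the triplicate runs exceeds the activity threshold set in the earlier primary screen, cut at about 20% in these data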;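 note: 0% = DMSO wells and 100% = marimastat wells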
ADAM17 confirm: confirmation of inhibitors of human ADAM17; shares compounds with ADAM17 inh; recombinant ADAM17, EDANS/DABCYL QFRET peptide cleavage; inhibition, % at 6.95 µM; 65% of 2,900 active;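 active = mean inhibition across replicates above the hit cutoff set in the primary screen, cut at about 8.5% in these data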;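 note: 0% = DMSO wells and 100% = marimastat wells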
* marks the source's active call; other numbers are inactive results; i = inactive; . = no result shown.

SMILES | V-ATPase pH | ADAM17 inh | KLK7 zymogen act | ADAM10 inh | ADAM10 ctr | ADAM17 confirm | others
CC1CCN(c2c3c(nc4ncnn24)CCCC3)CC1 | . | 1.5 | 0.7 | -0.2 | . | .
CCCCN(CC)CCCNC(=O)c1cc2c(=O)n(CC)c3ccccc3c2s1 | 4.5 | -236.9 | 10.7 | i | . | .
O=[N+]([O-])c1cccnc1N1CCC(c2cc(-c3ccc(Cl)cc3)n[nH]2)CC1 | -0.5 | 13.1* | 0.3 | 30.0* | 40.5* | 18.7* | ADAM10 confirm=13.4;ADAM17 counter=3.2
C[C@H]1CCC[C@H](O)CC(=O)c2c(O)cc(O)cc2CC(=O)O1 | . | -0.7 | 0.5 | 0.3 | . | .
CCOC(=O)c1c(N)sc(C(O)(C(F)(F)F)C(F)(F)F)c1-c1ccc(Cl)cc1 | -2.5 | 11.0* | -0.3 | 36.7* | 47.2* | 24.2* | ADAM10 confirm=8.0;ADAM17 counter=2.5
CC(C)N(c1ccccc1)c1ccc(NC(=O)COC(=O)CCN2C(=O)c3cccc([N+](=O)[O-])c3C2=O)cc1 | -0.4 | 8.7* | 1.1 | 10.9 | 24.9* | 14.5*
CC(=O)Nc1ccc2[nH]c(C)cc(=O)c2c1 | 1.1 | -20.4 | -0.2 | -69.1 | . | .
COc1cc(Sc2ccc(C)cc2)c(OC)cc1N | -1.1 | -1.0 | -0.1 | 29.7* | . | . | ADAM10 confirm=2.1;ADAM17 counter=1.4
Oc1ccccc1N=Nc1nc(-c2ccccc2)c(-c2ccccc2)[nH]1 | 4.7 | 9.9* | 0.3 | 25.6* | 28.5* | 12.4* | ADAM10 confirm=5.0;ADAM17 counter=1.7
C=CCN(CC#CC(=C)C)CC1CC1 | . | -3.4 | 0.4 | -7.9 | . | .
CCOc1cccc(/C=N\NC(=O)c2cnccn2)c1O | . | 3.8 | 0.1 | 5.4 | . | .
CCOc1cccc(C(=O)Nc2ccc(N(CC)CC)cc2)c1 | -1.4 | -1.7 | 0.6 | 26.9* | . | . | ADAM10 confirm=2.5;ADAM17 counter=1.1
O=C(NCC(c1ccccc1)c1ccccc1)[C@H](Cc1ccccc1)NC1(C(=O)NC2CCCCC2)CCCC1 | . | -2.3 | . | 2.0 | . | .
CCc1ccc(NC(=O)CN(c2ccc3c(c2)OCO3)S(=O)(=O)c2c(C)noc2C)cc1 | -1.2 | 2.4 | -0.3 | -9.3 | . | .
COC(=O)[C@@]12CCCCC3=C1N(CCC3)C(=O)[C@H]2CC(=O)NCC12CC3CC(CC(C3)C1)C2 | . | -7.1 | 0.3 | -1.2 | . | .
CCCCOCCCNC(=O)C[C@@H]1C[C@@]2(C(=O)OC)CC(C)(C)CC=C2N(Cc2cccc3ccccc23)C1=O | . | 13.4* | 0.0 | 21.6* | 27.4* | 16.4* | ADAM10 confirm=7.5;ADAM17 counter=1.9
COc1cc2c(cc1NC(=O)C(C)Sc1ccc(NC(C)=O)cc1)oc1ccccc12 (stereo not given) | -0.3 | 21.8* | 0.7 | 46.9* | 31.5* | 17.5* | ADAM10 confirm=9.2;ADAM17 counter=3.2
O=C(c1ccc(Cl)cc1)N1CCC(Oc2cccnc2)CC1 | . | -2.8 | -0.3 | -4.5 | . | .
CCC1Oc2ccc(C)cc2N(CC(=O)NCc2cccs2)C1=O (stereo not given) | 2.5 | -4.2 | 0.4 | -3.2 | . | .
CC1CN(c2ccnc3cc(Cl)ccc23)CCN1C(=O)c1ccc(Cl)cc1 (stereo not given) | . | -0.8 | . | -5.3 | . | .
COc1ccccc1C(=O)NC1CCCCN(Cc2cccc(C(F)(F)F)c2)C1=O (stereo not given) | . | 2.3 | 0.5 | 8.6 | . | .
COc1cc(NC(=O)CN2C(=O)C(c3ccccc3)=NC23CCCCCC3)cc(OC)c1 | 0.9 | 8.7* | 0.1 | 29.5* | 6.0 | 4.6 | ADAM10 confirm=2.5;ADAM17 counter=1.4
CCCCN1CC(COCc2ccccc2)Oc2cccc(Oc3ccc(SC)c(C)c3)c2S1(=O)=O (stereo not given) | . | -3.6 | -0.1 | -15.6 | . | .
Cc1[nH]c2ccccc2c1CC(=O)Nc1ccc(Nc2cccnc2)c(-c2ccc(Cl)c(Cl)c2)c1 | . | -3.5 | -5.2 | -19.3 | . | .
O=C(O)c1ccccc1C1Nc2ccccc2C(=O)N1CCCN1CCOCC1 (stereo not given) | 2.2 | -29.6 | 1.9 | -69.3 | . | .
SMILES | V-ATPase pH | ADAM17 inh | KLK7 zymogen act | ADAM10 inh | ADAM10 ctr | ADAM17 confirm | others
O=C1C2C(CC3c4ccccc4CCN32)CN1c1ccccc1 (stereo not given) | . | -45.2 | -24.4 | -126.0 | . | .
C[C@@H](c1ccccc1)N1C[C@@H](COCc2ccccc2)Oc2cc(N3CC[C@@H](O)C3)ccc2S1(=O)=O | . | 7.1 | -0.3 | 10.1 | . | .
CC(C)(C)NC(=O)C(c1ccc(-c2ccccc2)cc1)N(C[C@H]1CC[C@@H]([C@@H]2CC[C@H](CO)O2)O1)C(=O)c1ccc(C(C)(C)C)cc1 (stereo not given in full) | -1.4 | 11.6* | -0.4 | 20.3* | 37.1* | 18.7* | ADAM10 confirm=3.9;ADAM17 counter=0.7
Cc1ccc(S(=O)(=O)NCC2Cc3ccccc3N2S(=O)(=O)c2ccc(C)cc2)cc1 (stereo not given) | . | 9.2* | . | 22.1* | 38.7* | 16.9* | ADAM10 confirm=7.3;ADAM17 counter=2.8
CC(C)(C)c1nc(NC(=O)Nc2ccccc2)sc1Br | -1.6 | 10.7* | -0.2 | 19.6 | 35.0* | 21.1*
CCN(CC)C(=O)CC[C@H]1CC[C@]2(CCCN(Cc3nccn3C)C2)O1 | . | -1.5 | 0.1 | -0.7 | . | .
CCc1ccc(N(CC(=O)Nc2nc3ccc(C)cc3s2)S(=O)(=O)c2c(C)noc2C)cc1 | -3.3 | 9.7* | 0.5 | 16.2 | 46.5* | 25.8*
COC(=O)c1cc2c(c3c4ccccc4n(S(=O)(=O)c4ccc(OC)cc4)c13)C(=O)N(Cc1ccco1)C2 | . | -3.3 | -1.6 | -31.1 | . | .
ON=C1c2ccccc2-c2ccccc21 | -0.6 | 1.3 | -0.2 | 1.6 | . | .
COC(=O)C1CN(Cc2ccccc2)CCS(=O)(=O)N1Cc1cccc(Cl)c1 (stereo not given) | . | 0.2 | -1.2 | 6.9 | . | .
Cc1onc(-c2c(F)cccc2Cl)c1C(=O)OCN1C(=O)c2ccccc2C1=O | -0.3 | 3.9 | -0.1 | -18.4 | . | .
COc1ccc(N2C(=O)N3[C@H](c4ccc(Br)cc4)[C@@H]4C(=O)N(C(C)(C)C)C(=O)[C@@H]4[C@]3(Cc3ccccc3)C2=O)cc1 | -1.1 | 7.2 | 0.3 | 23.9* | . | . | ADAM10 confirm=3.9;ADAM17 counter=1.3
O=C(CSC1CC(=O)N(CC(c2ccccc2)c2ccccc2)C1=O)Nc1ccc(Cl)cc1 (stereo not given) | -1.2 | 16.3* | -0.4 | 24.7* | 31.6* | 19.9* | ADAM10 confirm=8.9;ADAM17 counter=3.5
COc1ccc(NC(=O)C2CCCN(S(C)(=O)=O)C2)cc1 (stereo not given) | 1.2 | -3.2 | 0.5 | 6.1 | . | .
O=C(Nc1ccc(OC(F)F)cc1)Nc1cccc(C(F)(F)F)c1 | -3.9 | 10.2* | 0.2 | 24.6* | 31.1* | 16.2* | ADAM10 confirm=1.7;ADAM17 counter=0.4
O=C(NCc1ccc(Cl)cc1)OCCN1C(=O)CCC12CCC(c1ccccc1)CC2 (stereo not given) | . | 2.9 | 1.1 | 4.8 | . | .
CCOC(=O)c1c(NC(=O)CSc2nnc(-c3cccc(C)c3)n2CC)sc(C(C)=O)c1C | 1.5 | 0.8 | 0.0 | 11.9 | . | .
Cc1[nH]c2ccccc2c1C(=O)COC(=O)c1c(-c2c(F)cccc2Cl)noc1C | 3.5 | 12.8* | -0.2 | 26.2* | 31.7* | 17.2* | ADAM10 confirm=5.3;ADAM17 counter=2.4
Cc1ccc(SCC2(O)CCN(S(=O)(=O)c3ccc(Cl)cc3)CC2)cc1 | -1.4 | 16.9* | 0.5 | 29.4* | 27.6* | 15.7* | ADAM10 confirm=3.4;ADAM17 counter=0.3
